Screening results deposited in PubChem by National Center for Advancing Translational Sciences (NCATS).
Vaccinia mCherry: vaccinia inhibition (mCherry reporter). 310,000 tested, 0.63% active. Potency, µM (series often up to 36.5 µM), without a hit: at the top dose activity change, negative = inhibition, usual class: inhibitors. Vaccinia virus mCherry reporter infection, fluorescence; calls by dose curve; tested in A549 cells; note: potency is the fitted concentration of half-maximal effect; nearly all actives have a fitted effect of over 35% in size
Lassa entry inh: Lassa virus entry inhibition. Lassa virus pseudotype entry inhibition, cell reporter. Potency, µM (top dose mostly 37.9 µM), inactives show at the highest dose activity change, negative = inhibition, most hits filed as inhibitors. 300,000 tested, 1.2% active. AID 540256; calls by dose curve; tested in HEK293 cells; note: potency is the fitted concentration of half-maximal effect; nearly all actives have a fitted effect of over 50% in size
HCMV antiviral: blocks human cytomegalovirus replication | 410,000 tested, 4.5% active | activity change, negative = inhibition, % at 57.5 µM | HFF cells, HCMV-luciferase reporter, 72 h; hits give low values | AID 1259415; in the data active = activity change below about -60%; inconclusive = no clear call, values can overlap the other calls; inactive = above about -39%
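Luciferase read-out from HCMV-luciferase-infected HFFs (MOI 1 PFU/cell) 72 h post infection at 37C; compounds added after 16 h cell attachment; activity normalized between buffer-only basal and Salinomycin (10uM) inhibitor controls.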
MARV entry inh: Marburg virus entry inhibition; Marburg virus pseudotyped entry inhibition, cell reporter; Potency, µM (doses to about 37.8 µM), without a hit: at the highest dose activity change, negative = inhibition, hits mostly inhibitors; 300,000 tested, 1.8% active; AID 540276; calls by dose curve; tested in HEK293 cells; note: potency is the fitted concentration of half-maximal effect
Vaccinia Venus: inhibitors of vaccinia virus (Venus reporter); Vaccinia virus Venus reporter expression, fluorescence; Potency, µM (highest dose often 36.5 µM), inactives show top-dose activity change, negative = inhibition, usual class: inhibitors; 330,000 tested, 0.46% active; calls by dose curve; tested in A549 cells; note: potency is the fitted concentration of half-maximal effect; nearly all actives have a fitted effect of over 30% in size
HCV inh: HCV inhibition; Potency, µM (titrated, usually from 41.8 µM), for the others: at the highest dose activity change, negative = inhibition, hits mostly inhibitors; Huh7.5.1 HCVcc-Cre infection, luciferase reporter, 44 h; AID 651820; 340,000 tested, 3.4% active; active = well fitted inhibition curve with a large enough effect; inconclusive = small, poorly fitted or top-dose-only effect, or another doubt; inactive = no such curve, though single readings can be large or run the other way; note: potency is the fitted concentration of half-maximal effect
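A cell-based infection assay in which seeded cells (1,000 per well) receive test compound after 4 h, are inoculated with HCVcc-Cre at approximately 0.5 moi, and are incubated 44 h before luminescence detection.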
Active calls of the source: *; [ ] = another dose, or the depositor's remark. A selection: hits, their analogues and other compounds. The true share with any hit is near 7.8%. % is set by controls: 0 for no effect and ±100 for the full control effect.

`Cc1cc(C(=O)CSc2nnc(-c3ccco3)o2)c(C)n1-c1ccc2c(c1)OCCO2` gave Lassa entry inh inconclusive, HCMV antiviral -28, MARV entry inh -15%, Vaccinia Venus -18% and HCV inh 13µM*.
For O=C(CSCc1ccc([N+](=O)[O-])cc1)N/N=C/c1ccncc1 the results were Vaccinia mCherry inactive, Lassa entry inh 6%, HCMV antiviral -63*, MARV entry inh 25%[46.1 µM], Vaccinia Venus -7% and HCV inh 3%.
Screening Cc1cc(C(=O)NC2CCCc3c2cnn3-c2ccc(C(C)(C)C)cc2)nn1C (stereo not given) returned Vaccinia mCherry -29%, Lassa entry inh inconclusive, HCMV antiviral -78*, MARV entry inh inconclusive, Vaccinia Venus -29% and HCV inh 7.1µM*.
Screening O=C1NC(=O)/C(=C\c2ccc(OCc3cccc(C(=O)O)c3)c(Cl)c2)N1 returned Vaccinia mCherry -5%, Lassa entry inh 6.3µM*, HCMV antiviral 83, MARV entry inh inconclusive, Vaccinia Venus -1% and HCV inh -2%.
CCc1ccc(S(=O)(=O)c2cn(Cc3ccccc3)c3cc(N4CCCC4)c(F)cc3c2=O)cc1 was read as Vaccinia mCherry 2%, Lassa entry inh 11%[46.1 µM], HCMV antiviral -4 and Vaccinia Venus -11%.
COc1ccc(NS(=O)(=O)c2cc(NC(=O)c3cc(F)c(F)cc3Cl)ccc2N2CCOCC2)cc1 was read as HCMV antiviral -24 and HCV inh inconclusive.
Screening Cc1ccc(Sc2c(CO)c(-c3ccccc3)nn2C)cc1 returned Vaccinia mCherry inconclusive, Lassa entry inh inconclusive, HCMV antiviral -83*, MARV entry inh inconclusive, Vaccinia Venus inconclusive and HCV inh inconclusive.
For COc1ccccc1C1Nc2ccccc2-n2c(-c3ccccc3)c3c(=O)n(C)c(=O)n(C)c3c21 (stereo not given) the results were Vaccinia mCherry -7%, Lassa entry inh inconclusive, HCMV antiviral -96*, MARV entry inh inconclusive and Vaccinia Venus -16%.
O=C(Nc1ccc2c(c1)OCCO2)c1cccc2nc3ccccc3nc12 was read as Lassa entry inh -29%, HCMV antiviral -92*, MARV entry inh inconclusive and HCV inh inconclusive.
`c1ccc(CCCN2CCN(CCOC(c3ccccc3)c3ccccc3)CC2)cc1` gave Vaccinia mCherry inconclusive, Lassa entry inh 16µM*, HCMV antiviral -66*, MARV entry inh 14µM*, Vaccinia Venus inconclusive and HCV inh 7.9µM*.
`Cc1ncc2c(c1CNS(=O)(=O)N(C)C)CCN(C(=O)/C=C/c1ccccc1)C2` gave Vaccinia mCherry -1% and Vaccinia Venus 14%.
Cn1c(=NC(=O)CS(=O)(=O)c2ccccc2)sc2ccccc21 was read as Vaccinia mCherry inactive, Lassa entry inh 4%, HCMV antiviral -16, MARV entry inh -14%, Vaccinia Venus -9% and HCV inh -26%.
`CC(=O)c1cn(CCCOc2ccccc2)c2ccccc12` gave Vaccinia mCherry inactive, HCMV antiviral -13, Vaccinia Venus -26% and HCV inh 7.1µM*.
O=C(Nc1ccc(Oc2cccnc2)cc1)c1ccccc1F was read as Lassa entry inh 24%, HCMV antiviral -86*, MARV entry inh inconclusive and HCV inh inconclusive.
`N=c1n(CCN2CCCC2)c2ccccc2n1CC(O)c1ccc(Cl)c(Cl)c1` (stereo not given) gave HCMV antiviral -99* and HCV inh 11µM*.
COc1cccc(-c2cc3c(c(OC)c2)OCCN(Cc2ccccc2O)C3)n1 was read as Vaccinia mCherry inactive and Vaccinia Venus -9%.
O=C(Nc1ccc(Oc2ccccc2)cc1)c1ccc(F)c(S(=O)(=O)N2CCN(c3ccccc3F)CC2)c1 was read as Vaccinia mCherry -26%, Lassa entry inh inconclusive, HCMV antiviral -79* and Vaccinia Venus -25%.
`COc1ccc(-c2cc3nc(C)c(C)c(N4CCN(C(=O)c5ccoc5)CC4)n3n2)cc1` gave Vaccinia mCherry -5%, HCMV antiviral 24 and Vaccinia Venus -13%.
For CCOCCCNC(=S)N1CCCN(c2nc3cc(C)ccc3cc2C#N)CC1 the results were Vaccinia mCherry inactive, Lassa entry inh -5%[46.1 µM], HCMV antiviral -24, MARV entry inh 4%[46.1 µM], Vaccinia Venus 2% and HCV inh 4%.
CC1(C)N=C(N)N=C(N)N1c1cccc(C(=O)O)c1 was read as Vaccinia mCherry inactive, Lassa entry inh 28%, HCMV antiviral inconclusive, MARV entry inh 30%, Vaccinia Venus -8% and HCV inh 11%.
Screening O=C(Nc1ccc(-c2csc(-c3ccccc3)n2)cc1)c1ccccc1Cl returned Vaccinia mCherry inconclusive, Lassa entry inh -18%, HCMV antiviral -67*, MARV entry inh inconclusive, Vaccinia Venus inconclusive and HCV inh inconclusive.
Screening Nc1ncnc2c1ncn2[C@@H]1O[C@H](CO)[C@@H](O)[C@@H]1O returned Vaccinia mCherry inconclusive, HCMV antiviral 55, Vaccinia Venus -23% and HCV inh 11%.
Cc1ccc(-n2cc(CNCCCn3ccnc3C)c(-c3ccc(F)cc3)n2)cc1 was read as Vaccinia mCherry inconclusive, Lassa entry inh inconclusive, HCMV antiviral -82*, MARV entry inh inconclusive, Vaccinia Venus inconclusive and HCV inh inconclusive.
For COc1ccc(-c2csc3ncnc(N4CCN(Cc5ccccc5)CC4)c23)cc1 the results were Vaccinia mCherry -14%, Lassa entry inh 11%, HCMV antiviral -89*, MARV entry inh 1%, Vaccinia Venus -16% and HCV inh 3%.
For O=C(Nc1ccc2c(c1)C(=O)NC2=O)c1ccccc1Cl the results were Vaccinia mCherry -18%, HCMV antiviral 21, Vaccinia Venus 2% and HCV inh 14%.
`COc1ccccc1OCC(=O)Nc1sc2c(c1C(N)=O)CCC2` gave HCMV antiviral -3 and HCV inh inconclusive.
Screening CCC(C)N(C(=O)CSc1nc(-c2cccs2)nc2ccccc12)C1CCS(=O)(=O)C1 (stereo not given) returned Vaccinia mCherry inactive, Lassa entry inh inconclusive, HCMV antiviral -28, MARV entry inh inconclusive, Vaccinia Venus -21% and HCV inh inconclusive.
